Read-outs that look alike come from different tables or passages of the source.
Tests used:
ACOX1 = test system: ACOX1; set-up: species or system human, MV4-11 + K-562 + COLO205 + SK-N-BE2 + OVCAR-8; conditions: read-out: apparent Kd, n = 1
CLK1 = test system: CLK1; set-up: species or system human, MV4-11 + K-562 + COLO205 + SK-N-BE2 + OVCAR-8; conditions: read-out: apparent Kd; compound concentrations:100 nM and 1000 nM (sheet 'Samples'); n = 1
HCK = test system: HCK; set-up: species or system human, MV4-11 + K-562 + COLO205 + SK-N-BE2 + OVCAR-8; conditions: read-out: apparent Kd, n = 1
CSNK2A2 = test system: CSNK2A2; set-up: species or system human, MV4-11 + K-562 + COLO205 + SK-N-BE2 + OVCAR-8; conditions: read-out: apparent Kd, n = 1
Q6ZSR9 = Q6ZSR9 (human, UniProt Q6ZSR9); set-up: species or system MV4-11 + K-562 + COLO205 + SK-N-BE2 + OVCAR-8; conditions: read-out: apparent Kd; compound concentrations: 100 nM and 1000 nM (sheet 'Samples'), CATDS: 3.9115403920336002E-2; n = 1
Chain of Q6ZSR9 (Q6ZSR9 whole entry, looked up): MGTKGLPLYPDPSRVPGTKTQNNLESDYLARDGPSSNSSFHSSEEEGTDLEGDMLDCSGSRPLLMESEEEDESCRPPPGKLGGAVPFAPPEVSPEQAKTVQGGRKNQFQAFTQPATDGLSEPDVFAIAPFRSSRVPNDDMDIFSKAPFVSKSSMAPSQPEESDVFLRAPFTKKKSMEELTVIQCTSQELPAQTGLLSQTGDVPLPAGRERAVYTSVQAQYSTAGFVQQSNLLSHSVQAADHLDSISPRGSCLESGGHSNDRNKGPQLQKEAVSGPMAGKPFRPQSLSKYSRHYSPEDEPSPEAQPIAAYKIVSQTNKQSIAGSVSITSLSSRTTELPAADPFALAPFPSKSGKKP

GAK = test system: GAK; set-up: species or system human, MV4-11 + K-562 + COLO205 + SK-N-BE2 + OVCAR-8; conditions: read-out: apparent Kd, compound concentrations: 100 nM and 1000 nM (sheet 'Samples'), n = 1
RIPK2 = test system: RIPK2; set-up: species or system human, MV4-11 + K-562 + COLO205 + SK-N-BE2 + OVCAR-8; conditions: read-out: apparent Kd; compound concentrations:100 nM and 1000 nM (sheet 'Samples'); n = 1
[1] = compound concentrations:100 nM and 1000 nM (sheet 'Samples')

In the case of Cn1cc(C2=C(c3cn(CCCN/C(N)=N/[N+](=O)[O-])c4ccccc34)C(=O)NC2=O)c2ccccc21 [RO0318161-000], the potency estimated from few doses (ACOX1; compound concentrations: 100 nM and 1000 nM (sheet 'Samples'), CATDS: 0.32839321732103) is reported as 1100 nM.
Compound Cn1cc(C2=C(c3ccccc3[N+](=O)[O-])C(=O)NC2=O)c2ccccc21 [RO0317753-000] has a potency estimated from few doses (ACOX1; compound concentrations: 100 nM and 1000 nM (sheet 'Samples'), CATDS: 8.6924247533373397E-2) of 891 nM.
CC(=O)Nc1ccc2c(C3=C(c4cn(C)c5ccccc45)C(=O)NC3=O)cn(C)c2c1 [RO0317596-000] was tested, and the potency estimated from few doses (ACOX1; compound concentrations: 100 nM and 1000 nM (sheet 'Samples'), CATDS: 0.20475693554228799) was 453 nM.
NC(=O)c1sc(-n2cnc3ccc(C(F)(F)F)cc32)cc1OCc1ccccc1Br [GW853606X] showed a potency estimated from few doses (ACOX1; [1]) of 2200 nM.
COc1ccc(C2=C(Nc3cccc(O)c3)C(=O)NC2=O)cc1 [SB-390766] showed a potency estimated from few doses (ACOX1; [1]) of 861 nM.
With COc1cc(F)c(F)c(F)c1C(=O)c1cnc(NC2CCN(S(C)(=O)=O)CC2)nc1N [RO4600703-000] the potency estimated from few doses (ACOX1; [1]) was 1010 nM and the potency estimated from few doses (CLK1) was 729 nM.
COc1ccc(C2=NC(c3ccc(Cl)cc3F)C(C(=O)Nc3ccc4[nH]ncc4c3)=C(C)N2)cn1.O=C(O)C(F)(F)F (stereo not drawn) [GSK534913A] gave a potency estimated from few doses (ACOX1; [1]) of 1050 nM.
Cn1cc(C2=C(c3cn(CCCCCO)c4ccccc34)C(=O)NC2=O)c2ccccc21 [RO0318053-000] showed a potency estimated from few doses (ACOX1; compound concentrations: 100 nM and 1000 nM (sheet 'Samples'), CATDS: 0.35843240047959801) of 34.1 nM.
For NC(=O)c1cccnc1COc1cc(-c2ccc(N3CCOCC3)nc2)cc2ncccc12 [BI01125081], the potency estimated from few doses (HCK; [1]) was 1350 nM.
In the case of COc1ccc(C2=C(c3cn(C)c4ccccc34)C(=O)NC2=O)cc1OC [RO3206363-000], the potency estimated from few doses (ACOX1; compound concentrations: 100 nM and 1000 nM (sheet 'Samples'), CATDS: 3.3243349000795501E-2) is reported as 1570 nM, the potency estimated from few doses (CSNK2A2; compound concentrations: 100 nM and 1000 nM (sheet 'Samples'), CATDS: 3.3167701686651403E-2) is reported as 1580 nM and the potency estimated from few doses (HCK; compound concentrations: 100 nM and 1000 nM (sheet 'Samples'), CATDS: 3.6036002051639801E-2) is reported as 1170 nM. The potency estimated from few doses (Q6ZSR9) was 898 nM.
COc1cc(N2CCN(C(C)C)CC2)ccc1Nc1nc(Nc2cccc(F)c2C(=O)O)c2cc[nH]c2n1 [GSK1819799A] showed a potency estimated from few doses (GAK; CATDS: 9.1160563566663896E-2) of 352 nM.
For Cc1ccc(CC(=O)N2CCc3cc(-c4cn(C)c5ncnc(N)c45)ccc32)cc1 [GSK2634758A], the potency estimated from few doses (ACOX1; compound concentrations: 100 nM and 1000 nM (sheet 'Samples'), CATDS: 0.17317335895949701) was 1310 nM.
CCS(=O)(=O)c1ccc(OC)c(Nc2ncc(-c3cccc(F)c3)o2)c1 [GW621970X_KCGS] was tested, and the potency estimated from few doses (CSNK2A2; [1]) was 2010 nM.
Cc1ccc(NC(=O)c2ccc(Cl)cc2)cc1-c1ccc(C(=O)Nc2ccncc2)cc1 [GSK1398467A] gave a potency estimated from few doses (ACOX1; compound concentrations: 100 nM and 1000 nM (sheet 'Samples'), CATDS: 0.25978974702241497) of 761 nM.
Compound COc1ccc(S(=O)(=O)NC2CCN(c3cc(C)nc(Nc4cccc(C#N)c4)n3)CC2)cc1.O=C(O)C(F)(F)F [GSK1653539A] has a potency estimated from few doses (ACOX1; compound concentrations: 100 nM and 1000 nM (sheet 'Samples'), CATDS: 0.290276615306997) of 1770 nM.
For CCCCCNC(=O)[C@@H]1CCCN2C(=O)CC[C@H](NC(=O)[C@H](Cc3ccc(OP(=O)(O)O)cc3)NC(C)=O)C(=O)N12 [RO0324694-000], the potency estimated from few doses (ACOX1; [1]) was 1640 nM.
COc1ccc(-c2nn3ncccc3c2-c2ccnc(Nc3ccc4c(c3)OCCO4)n2)cc1 [GW827106X] showed a potency estimated from few doses (ACOX1; compound concentrations: 100 nM and 1000 nM (sheet 'Samples'), CATDS: 4.5987124512604401E-2) of 1840 nM and a potency estimated from few doses (GAK; CATDS: 6.3505143893273594E-2) of 888 nM.
With Cc1[nH]nc2c1N=C(c1ccccc1Cl)c1cc([N+](=O)[O-])ccc1N2 [RO0274406-000] the potency estimated from few doses (ACOX1; compound concentrations: 100 nM and 1000 nM (sheet 'Samples'), CATDS: 6.8791722684654694E-2) was 1400 nM.
Cc1ccc(C(=O)NC2CC2)cc1-c1ccc2[nH]ncc2c1 [GW820759X] was tested, and the potency estimated from few doses (ACOX1; compound concentrations: 100 nM and 1000 nM (sheet 'Samples'), CATDS: 0.303559006930335) was 1410 nM.
With Cl.Oc1ccc2ncnc(Nc3ccc(OCc4ccccc4)cc3)c2c1 [GI262866A] the potency estimated from few doses (ACOX1; [1]) was 830 nM and the potency estimated from few doses (RIPK2) was 923 nM.
Compound COc1ccccc1C(=O)c1cnc(NC2CCN(S(C)(=O)=O)CC2)nc1N [RO4514610-000] has a potency estimated from few doses (ACOX1; [1]) of 2190 nM.

Source: article PMC11062922 (Nature Chemical Biology, 2023)
